# Reference: PubChem BioAssay AID463173 (ICCB-Longwood Screening Facility, Harvard Medical School, 2010)
# Out of some 52,000 compounds screened, about 1,700 (3.3%) were called active. Rule as the data show it: active = survival mostly below about 52% (no sharp cut-off); inactive = mostly above about 56%. The sample as a whole holds a higher share of actives than the screen did.
# System: Wild type
# Assay: growth inhibition of S. aureus wild type versus tarO mutant, primary screen, teichoic acid synthesis inhibitors, RN4220, OD600 (AID 463173)
# Conditions: S. aureus RN4220 wild type/DeltatarO growth, OD600, 18 h, stronger effect = lower value, screened at 18.75 µg/mL (by protocol)
row,SMILES,survival
1,Cc1ccc2cccc(NC(=O)c3ccc(-c4cccc(Cl)c4)o3)c2n1,66% (inactive)
2,CC1CCN(C(=O)Cn2cc(SCC(=O)Nc3ccccc3C(F)(F)F)c3ccccc32)CC1,105% (inactive)
3,Cc1cccc(OCc2cc(=O)n3c4c(sc3n2)CCCC4)c1C,128% (inactive)
4,Cc1ccc2c(=O)c(C(=O)c3cccc(Cl)c3)cn(CC(=O)NC3CCCCC3)c2n1,126% (inactive)
5,COc1ccc(N(C)C(=O)c2cc3c(s2)-c2c(C)cccc2OC3)c(OC)c1,12% (active)
6,Cc1ccsc1CCN1C(=O)N(c2ccc(F)cc2)C(=O)C1CC(=O)Nc1ccccc1 (stereo unspecified),72% (inactive)
7,Cc1cc(C(=O)NCc2ccccc2)c2c(C)nn(-c3cccc(F)c3)c2n1,14% (active)
8,CSc1nnc2c(n1)OC(c1cccc(O)c1Cl)Nc1ccccc1-2 (stereo unspecified),71% (inactive)
9,CC1CCCN(S(=O)(=O)c2cc3c4c(c2)CC(=O)N4CCC3)C1 (stereo unspecified),81% (inactive)
10,CCn1cc(C(=O)NCCCN(CC(C)C)CC(C)C)c(=O)c2cc(S(=O)(=O)N3CCc4ccccc4C3)ccc21,80% (inactive)
11,CC1CCCCN1CCCNC(=O)c1cc(Sc2ccc(Cl)cc2)nc2ccccc12 (stereo unspecified),78% (inactive)
12,CN(C)c1ccc(N/C=C(\C#N)c2nc3ccccc3[nH]2)cc1,118% (inactive)
13,CC(C)CCNC(=O)Cn1cc(S(=O)(=O)Cc2ccc(F)cc2)c2ccccc21,91% (inactive)
14,COc1ccc(OC)c(C2NC(=O)NC(C)=C2C(=O)Nc2ccc(F)cc2)c1 (stereo unspecified),81% (inactive)
15,c1ccc(C(c2cccs2)c2c[nH]c3ccccc23)cc1 (stereo unspecified),17% (inactive)
16,Cc1c(Cl)ccc2sc(N3CCN(C(=O)CCS(=O)(=O)c4ccc(F)cc4)CC3)nc12,-3% (active)
17,CC1CCc2onc(C(=O)N3CCN(c4cccc(C(F)(F)F)c4)CC3)c2C1 (stereo unspecified),10% (active)
18,O=C(Cn1cc(SCc2ccccc2)c2ccccc21)N1CCCCCC1,83% (inactive)
19,Cc1ccnc(N2CCC(C(=O)NCc3ccc(F)cc3)CC2)n1,105% (inactive)
20,Cc1ccc(N(C)C(=O)c2noc3c2CCCCC3)cc1C,73% (inactive)
21,CC(C)C(=O)Nc1nnc(SCc2cc(=O)n3ccccc3n2)s1,117% (inactive)
22,Cc1[nH]c(=O)[nH]c(=O)c1CSCC(=O)O,108% (inactive)
23,CCOC(=O)Cn1c(=O)sc2ccccc21,116% (inactive)
24,O=C(Nc1ccc(C(=O)N2CCN(c3ccccc3)CC2)cc1)c1nsc2ccccc12,-3% (active)
25,COc1ccc(OCC(=O)NCc2ccc3c(c2)CCN3C(=O)c2cccc(C)c2)cc1,72% (inactive)
26,CC(=O)Nc1ccc(NC(=O)c2ccc3c(c2)NC(=O)c2ccccc2S3)cc1,138% (inactive)
